Experimental data reported in PubChem BioAssay.
The source made the active and inactive calls. Cut-off read from the data, not from the text of the source, unless noted: active = inhibition above about 30%; inactive = the rest.

What was measured:
[1] = molecular target: Nuclear receptor coactivator 3 (Homo sapiens) (UniProt Q9Y6Q9); test: SRC3 coactivator transcriptional activity inhibitors, confirmation, cell-based, luminescence, quadruplicate (AID 588792;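 active = mean inhibition over 43.08%, the solvent-only control mean plus 3 SD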;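 note: 0% = DMSO treated cells and 100% = gossypol at 36 µM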); conditions: HEK293 GAL4-SRC3 luciferase reporter, at 3.6 µM, stronger effect = higher value
Nuclear receptor coactivator 3 (Homo sapiens), sequence (Q9Y6Q9 whole entry, looked up, the tested form may be a part): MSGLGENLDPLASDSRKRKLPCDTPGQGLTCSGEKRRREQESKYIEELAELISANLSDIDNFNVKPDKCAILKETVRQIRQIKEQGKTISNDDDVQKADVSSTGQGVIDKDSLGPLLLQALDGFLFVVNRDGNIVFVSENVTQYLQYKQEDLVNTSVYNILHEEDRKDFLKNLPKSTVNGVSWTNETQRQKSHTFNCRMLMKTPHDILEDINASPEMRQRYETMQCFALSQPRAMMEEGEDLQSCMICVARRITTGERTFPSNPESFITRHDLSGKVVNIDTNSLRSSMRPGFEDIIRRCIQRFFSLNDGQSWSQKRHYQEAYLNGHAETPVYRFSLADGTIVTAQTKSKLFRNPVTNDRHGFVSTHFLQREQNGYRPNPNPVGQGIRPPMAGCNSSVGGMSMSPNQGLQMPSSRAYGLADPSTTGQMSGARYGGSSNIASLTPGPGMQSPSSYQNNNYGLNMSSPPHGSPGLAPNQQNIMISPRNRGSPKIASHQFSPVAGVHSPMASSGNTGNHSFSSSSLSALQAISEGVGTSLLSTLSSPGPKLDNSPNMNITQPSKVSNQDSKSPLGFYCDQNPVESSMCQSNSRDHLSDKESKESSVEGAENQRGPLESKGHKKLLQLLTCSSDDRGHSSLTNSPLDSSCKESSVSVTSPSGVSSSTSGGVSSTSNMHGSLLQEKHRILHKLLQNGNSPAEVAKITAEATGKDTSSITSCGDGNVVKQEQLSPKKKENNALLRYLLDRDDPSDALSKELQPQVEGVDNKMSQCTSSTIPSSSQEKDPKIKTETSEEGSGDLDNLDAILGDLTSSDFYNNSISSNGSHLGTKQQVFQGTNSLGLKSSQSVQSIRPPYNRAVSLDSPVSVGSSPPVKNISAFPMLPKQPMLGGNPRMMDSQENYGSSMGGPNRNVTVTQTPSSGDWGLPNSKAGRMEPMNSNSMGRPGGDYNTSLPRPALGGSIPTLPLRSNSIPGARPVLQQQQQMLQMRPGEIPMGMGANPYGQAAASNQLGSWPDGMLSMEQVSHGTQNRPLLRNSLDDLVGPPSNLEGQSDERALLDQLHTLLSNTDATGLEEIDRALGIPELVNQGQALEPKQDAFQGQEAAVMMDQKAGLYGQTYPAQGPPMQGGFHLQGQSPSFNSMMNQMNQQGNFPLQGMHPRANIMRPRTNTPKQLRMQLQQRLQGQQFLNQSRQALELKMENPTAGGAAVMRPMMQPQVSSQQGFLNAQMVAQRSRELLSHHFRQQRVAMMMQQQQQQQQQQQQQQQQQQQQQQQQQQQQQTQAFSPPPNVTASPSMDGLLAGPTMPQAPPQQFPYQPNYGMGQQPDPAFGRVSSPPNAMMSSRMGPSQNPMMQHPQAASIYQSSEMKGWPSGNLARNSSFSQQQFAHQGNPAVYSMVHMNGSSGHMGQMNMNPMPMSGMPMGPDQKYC

[2] = system: transactivating tegument protein VP16 (Human herpesvirus 1), Gal4-VP16 luciferase reporter; test: VP16 transactivation inhibitors, counter-screen for SRC3 inhibitor project, cell-based, luminescence, high throughput (AID 588794); conditions: mammalian cells, VP16-driven luciferase reporter luminescence; at 3.6 µM; stronger effect = higher value
[3] = molecular target: Nuclear receptor coactivator 1 (Homo sapiens) (UniProt Q15788); test: SRC1 coactivator transcriptional activity inhibitors, confirmation, cell-based, luminescence, quadruplicate (AID 588820;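 active = mean inhibition above 46.68%, the untreated control wells mean plus 3 SD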;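 note: 0% = DMSO wells and 100% = gossypol 36 µM treated wells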); conditions: HEK293 GAL4-SRC1 luciferase reporter, at 3.6 µM, stronger effect = higher value
[4] = VP16 transactivation inhibitors, counter-screen for SRC1 inhibitor project, cell-based, luminescence, high throughput (AID 588824; in the data active = inhibition above about 25%); conditions: cell-based VP16 transactivation luciferase luminescence; at 3.6 µM; stronger effect = higher value
[5] = StAR promoter reporter inhibitors, counter-screen for LRH-1 inverse agonist project, cell-based, luminescence, high throughput (AID 651611; in the data active = inhibition above about 28%); conditions: StAR promoter luciferase reporter counterscreen, at 3.6 µM, stronger effect = higher value
[6] = molecular target: Nuclear receptor subfamily 5 group A member 2 (Homo sapiens) (UniProt O00482); test: LRH-1 (NR5A2) inverse agonists, retest, confirmation, cell-based, luminescence (AID 651613; in the data active = inhibition above about 42%;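 note: HEK293T cells co-transfected with LRH-1 and StAR promoter luciferase reporter; 0% = vehicle wells and 100% = parental cells lacking receptor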); conditions: cell-based LRH-1 luciferase reporter, inverse agonism; at 3.6 µM; stronger effect = higher value
Nuclear receptor subfamily 5 group A member 2 (Homo sapiens), sequence (O00482 whole entry, looked up): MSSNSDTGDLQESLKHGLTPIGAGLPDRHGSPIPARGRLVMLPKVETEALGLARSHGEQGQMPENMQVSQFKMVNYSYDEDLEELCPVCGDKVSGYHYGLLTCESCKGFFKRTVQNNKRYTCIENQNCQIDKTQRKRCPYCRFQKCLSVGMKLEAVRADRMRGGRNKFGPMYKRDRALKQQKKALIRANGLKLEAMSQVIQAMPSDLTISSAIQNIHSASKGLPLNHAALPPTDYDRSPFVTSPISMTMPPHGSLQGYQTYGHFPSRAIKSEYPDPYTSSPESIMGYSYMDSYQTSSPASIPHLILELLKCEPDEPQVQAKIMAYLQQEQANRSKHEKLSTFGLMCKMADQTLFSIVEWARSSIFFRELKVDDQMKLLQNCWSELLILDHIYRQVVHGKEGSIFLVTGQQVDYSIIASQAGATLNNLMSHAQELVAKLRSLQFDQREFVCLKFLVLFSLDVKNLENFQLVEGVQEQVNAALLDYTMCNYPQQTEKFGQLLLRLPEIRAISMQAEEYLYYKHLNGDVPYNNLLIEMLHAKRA

[7] = molecular target: Steroidogenic factor 1 (Homo sapiens) (UniProt Q13285); test: SF1 (NR5A1) inverse agonists, counter-screen for LRH-1 inverse agonist project, cell-based, luminescence, high throughput (AID 651614; in the data active = inhibition above about 44%;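 note: cells cotransfected with StAR promoter reporter and SF1 expression vector; 0% = vehicle on cells with receptor and 100% = vehicle on cells lacking receptor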); conditions: cell-based SF1 luciferase reporter, at 3.6 µM, stronger effect = higher value
Steroidogenic factor 1 (Homo sapiens), sequence (Q13285 whole entry, looked up, the tested form may be a part): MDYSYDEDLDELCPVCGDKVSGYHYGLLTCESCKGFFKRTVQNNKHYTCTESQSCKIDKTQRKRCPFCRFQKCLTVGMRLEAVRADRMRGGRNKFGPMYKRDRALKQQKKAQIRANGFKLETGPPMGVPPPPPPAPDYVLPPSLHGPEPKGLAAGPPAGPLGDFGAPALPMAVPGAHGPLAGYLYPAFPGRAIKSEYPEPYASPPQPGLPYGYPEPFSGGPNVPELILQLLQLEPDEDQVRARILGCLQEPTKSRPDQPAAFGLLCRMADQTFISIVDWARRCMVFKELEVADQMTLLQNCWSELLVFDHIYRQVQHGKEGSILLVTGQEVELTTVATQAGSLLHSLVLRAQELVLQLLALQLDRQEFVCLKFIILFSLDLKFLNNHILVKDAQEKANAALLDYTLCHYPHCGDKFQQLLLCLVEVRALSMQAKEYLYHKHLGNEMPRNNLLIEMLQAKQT

[8] = VP16 transactivation reporter inhibitors, counter-screen for LRH-1 inverse agonist project, cell-based, luminescence, high throughput (AID 651615; in the data active = inhibition above about 33%); conditions: Gal4-VP16 luciferase reporter cells, at 3.6 µM, stronger effect = higher value
[9] = system: transactivating tegument protein VP16 (Human herpesvirus 1); test: VP16 transactivation reporter inhibitors, counter-screen for SRC2 inhibitor project, cell-based, luminescence, single concentration (AID 652007; in the data active = inhibition above about 36%); conditions: cell-based VP16 transactivation luciferase reporter, at 8.9 µM, stronger effect = higher value
[10] = molecular target: Nuclear receptor coactivator 2 (Homo sapiens) (UniProt Q15596); test: SRC2 coactivator transcriptional activity inhibitors, confirmation, cell-based, luminescence, HEK293, triplicate (AID 652008;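 active = mean inhibition above 46.5%, the solvent-only control mean plus 3 SD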;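 note: 0% = DMSO-treated cells and 100% = Gossypol at 36 µM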); conditions: HEK293 GAL4-SRC2 luciferase reporter, at 8.9 µM, stronger effect = higher value
Nuclear receptor coactivator 2 (Homo sapiens), sequence (Q15596 whole entry, looked up, the tested form may be a part): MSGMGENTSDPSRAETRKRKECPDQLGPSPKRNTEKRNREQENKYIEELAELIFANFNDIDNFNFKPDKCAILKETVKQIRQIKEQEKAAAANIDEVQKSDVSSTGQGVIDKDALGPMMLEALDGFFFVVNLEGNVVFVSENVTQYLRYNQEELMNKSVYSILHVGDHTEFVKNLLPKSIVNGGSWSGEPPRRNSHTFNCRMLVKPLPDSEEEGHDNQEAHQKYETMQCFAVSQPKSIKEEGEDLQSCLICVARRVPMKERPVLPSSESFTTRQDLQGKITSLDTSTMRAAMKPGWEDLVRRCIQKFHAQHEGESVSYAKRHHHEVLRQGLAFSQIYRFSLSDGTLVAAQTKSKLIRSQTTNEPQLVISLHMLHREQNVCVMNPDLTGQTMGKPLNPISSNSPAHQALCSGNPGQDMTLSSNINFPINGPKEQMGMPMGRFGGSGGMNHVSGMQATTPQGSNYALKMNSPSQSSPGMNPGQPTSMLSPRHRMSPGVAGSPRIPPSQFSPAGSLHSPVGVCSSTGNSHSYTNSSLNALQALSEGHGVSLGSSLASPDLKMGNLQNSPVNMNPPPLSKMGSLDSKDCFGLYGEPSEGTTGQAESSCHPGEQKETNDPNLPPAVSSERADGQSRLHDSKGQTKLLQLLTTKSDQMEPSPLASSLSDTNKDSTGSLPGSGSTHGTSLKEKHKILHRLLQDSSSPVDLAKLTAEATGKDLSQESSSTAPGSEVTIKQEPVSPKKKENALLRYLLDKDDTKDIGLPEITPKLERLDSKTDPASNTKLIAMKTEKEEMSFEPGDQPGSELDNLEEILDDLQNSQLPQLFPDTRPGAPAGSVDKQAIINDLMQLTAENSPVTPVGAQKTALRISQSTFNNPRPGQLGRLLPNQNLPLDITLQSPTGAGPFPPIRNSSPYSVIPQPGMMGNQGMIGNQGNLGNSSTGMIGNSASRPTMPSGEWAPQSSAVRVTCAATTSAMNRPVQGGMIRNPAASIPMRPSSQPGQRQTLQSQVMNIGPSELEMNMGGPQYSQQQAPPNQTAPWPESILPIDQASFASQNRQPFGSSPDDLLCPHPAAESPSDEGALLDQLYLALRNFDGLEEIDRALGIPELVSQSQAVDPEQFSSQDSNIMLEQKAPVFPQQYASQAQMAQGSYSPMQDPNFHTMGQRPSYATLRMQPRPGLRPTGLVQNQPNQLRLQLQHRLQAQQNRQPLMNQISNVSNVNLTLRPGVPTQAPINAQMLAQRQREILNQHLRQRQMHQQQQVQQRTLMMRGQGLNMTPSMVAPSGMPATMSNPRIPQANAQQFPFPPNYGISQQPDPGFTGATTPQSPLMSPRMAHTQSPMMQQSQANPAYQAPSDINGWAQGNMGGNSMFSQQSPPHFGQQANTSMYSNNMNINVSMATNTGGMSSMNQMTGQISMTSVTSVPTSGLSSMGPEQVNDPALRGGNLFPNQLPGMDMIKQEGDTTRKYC

Measured: inhibition

COc1ccc(S(=O)(=O)N2CCOCC2)cc1NC(=O)CCNC(=O)c1ccc([N+](=O)[O-])cc1
inactive: [9] 4.19%
active: [1] 88.6% | [2] 60.8% | [3] 75.6% | [4] 33.3% | [5] 89.2% | [6] 99.3% | [7] 95.5% | [8] 72.9% | [10] 49.4%

CCN(CC)c1ccc(C(=C2C=CC(=[N+](CC)CC)C=C2)c2ccccc2)cc1
inactive: [3] -95%
active: [1] 95.5% | [2] 95.9% | [4] 94.3% | [5] 97.7% | [6] 109% | [7] 99.1% | [8] 98.7% | [9] 98.3% | [10] 99.5%

Nc1ncnc2c(C3OC(CO)C(O)C3O)scc12 (stereo not given)
active: [1] 90.7% | [2] 95.1% | [3] 78.5% | [4] 94.9% | [5] 89.2% | [6] 107% | [7] 96.5% | [8] 92.9% | [9] 62.8% | [10] 57.2%

CN(c1ncnc(N)c1[N+](=O)[O-])C1CCCCC1
active: [1] 82.5% | [2] 59.7% | [3] 69.9% | [4] 55.3% | [5] 32.3% | [6] 56.7% | [7] 44.1% | [8] 72.2% | [10] 59.8%
inactive: [9] 28.4%

Cc1c(/C(O)=C2/C(=O)C(=O)N(CCN3CCOCC3)C2c2ccccn2)cnn1-c1ccccc1 (stereo not given)
inactive: [6] 24.3% | [8] 12.3%
active: [1] 62.5% | [2] 41.7% | [3] 54.5% | [4] 26.1% | [5] 68.9% | [7] 75.2% | [9] 68.5% | [10] 83.4%

CN1CCN(c2ccc(-c3ccc4ccccc4n3)cc2)CC1
inactive: [3] 34.8% | [6] 8.01% | [8] 26.9%
active: [1] 72.1% | [2] 62.6% | [4] 36.6% | [5] 63.8% | [7] 64% | [9] 61.1% | [10] 79.3%

Cc1ccc(/C=C2/SC(=S)N(CCCC(=O)Nc3ccc(O)cc3)C2=O)cc1
inactive: [2] 12.8% | [3] 41.2% | [4] 3.55% | [6] 6.39% | [8] -5.05%
active: [1] 57% | [5] 55% | [7] 52.3% | [9] 43.6% | [10] 54.1%

CC(O)CC(=O)OC[C@]12CC[C@H]3[C@@](C)(CC[C@H]4C(C)(C)CCC[C@]34C)[C@@H]1CC(C1=CC(=O)OC1O)O2 (stereo not given in full)
inactive: [1] 30.2% | [3] 31% | [10] -41%
active: [2] 53.4% | [4] 43.4% | [5] 51.2% | [6] 76.6% | [7] 80.5% | [8] 75.2% | [9] 50.6%

CC1CCCN(c2ncnc3c2cnn3-c2ccc(Cl)cc2)C1 (stereo not given)
active: [1] 88.7% | [2] 84.3% | [3] 74.4% | [4] 71.4% | [5] 80.3% | [6] 60.3% | [7] 79.2% | [8] 66.5% | [9] 82% | [10] 93.9%

COc1ccc(C[C@H](N)C(=O)N[C@H]2[C@@H](O)[C@H](n3cnc4c(N(C)C)ncnc43)O[C@@H]2CO)cc1
active: [1] 97% | [2] 94.2% | [3] 89.3% | [4] 91.8% | [5] 97% | [6] 111% | [7] 99.4% | [8] 99.4% | [9] 91% | [10] 92.4%

CC1=C(C(=O)OCc2ccc3c(c2)OCO3)C(c2ccc(F)cc2)NC(=O)N1 (stereo not given)
inactive: [9] 16.1%
active: [1] 77.2% | [2] 66.2% | [3] 70.7% | [4] 67.6% | [5] 49.1% | [6] 71.3% | [7] 62.8% | [8] 85.2% | [10] 58.7%

Cc1ccc(C(=O)O/N=C(\N)c2ccccn2)c(Cl)c1
inactive: [1] 28.7% | [2] 11.1% | [3] -47.4% | [4] -23.7% | [5] -22.8% | [6] -86.9% | [7] 4.43% | [8] -54.1%
active: [9] 50.6% | [10] 70.8%

CC(C)(C)c1ccc(C(=O)Nc2sc3c(c2C(=O)O)CCC3)cc1
active: [1] 48.4% | [2] 73% | [4] 73.4% | [5] 77.2% | [6] 95.7% | [7] 90.7% | [8] 77.3%
inactive: [3] 42.3% | [9] 8.37% | [10] 10.1%

CCCNC1=C(N(C(C)=O)c2cccc(F)c2)C(=O)c2ccccc2C1=O
active: [1] 49.9% | [2] 65.3% | [3] 58.6% | [4] 67.2% | [5] 68.9% | [6] 68.8% | [7] 88% | [8] 69.2%
inactive: [9] 24.1% | [10] 34.3%

COC(=O)c1ccccc1-c1c2ccc(=N)cc-2oc2cc(N)ccc12
inactive: [1] 35% | [3] 28.7% | [9] 21.2% | [10] 3.71%
active: [2] 55.2% | [4] 48.3% | [5] 62.2% | [6] 109% | [7] 79.1% | [8] 88%

COc1ccc2cc3c(N)nn(C(=O)Cc4c[nH]c5ccccc45)c3nc2c1
active: [1] 82.3% | [2] 66.2% | [3] 69% | [4] 63.9% | [5] 51.1% | [6] 64.7% | [7] 55.5% | [8] 83.3% | [10] 73.2%
inactive: [9] 31.8%

Cc1ccccc1C(=O)N1CCN(c2ccc(NC(=O)c3ccc4c(c3)OCO4)cc2)CC1
active: [1] 55.4% | [2] 72.5% | [3] 60.7% | [4] 72.9% | [5] 60.1% | [6] 75.1% | [7] 76.1% | [8] 80.7%
inactive: [9] 10.2% | [10] 27.1%

CCOc1cc(CNc2ccc3c(c2)OCCO3)cc(Br)c1OC
inactive: [3] -15.9% | [4] -7.96% | [6] -55.6% | [7] 23.8% | [8] -1.87% | [9] 1.28%
active: [1] 50.5% | [2] 29.5% | [5] 39.5% | [10] 48.8%

Cc1c(C)c2ccc(OCC(=O)Nc3ccccn3)c(C)c2oc1=O
active: [1] 78.5% | [2] 72.3% | [3] 50.1% | [4] 59.6% | [5] 67.5% | [6] 68.8% | [7] 76.4% | [8] 69.7% | [9] 81.3% | [10] 90.3%

CCCCCCCC/C=C\CCCCCCCC(=O)NCCc1ccc(O)c(O)c1
inactive: [1] 22% | [2] -11.3% | [3] -70% | [4] -11.4% | [5] -4.3% | [6] -29.9% | [7] 4.21% | [8] -16.1% | [9] 1.26% | [10] 21%

Cc1cc(C2=NNC(=NC3CC3)SC2)c(C)n1-c1ccccc1F
active: [1] 84.8% | [2] 88.3% | [3] 78.7% | [4] 80.7% | [5] 92% | [6] 79.6% | [7] 91.1% | [8] 79.1% | [9] 93.6% | [10] 97%

Cc1nc2c(-c3ccc(F)cc3)cnn2c(N)c1-c1ccccc1
active: [1] 55.5% | [2] 38.8% | [9] 74.5% | [10] 79.6%
inactive: [3] 29.6% | [4] 7.29% | [5] 6.33% | [6] -102% | [7] -17.6% | [8] -0.77%

Oc1ccc(CCNc2ncnc3ccc(Cl)cc23)cc1
active: [1] 64.9% | [2] 61.6% | [3] 60.8% | [4] 62% | [5] 43.6% | [6] 70.5% | [7] 68.7% | [8] 78.6% | [10] 65.6%
inactive: [9] 26.7%

CNC1=C(N(C(C)=O)c2ccc(Br)cc2)C(=O)c2ccccc2C1=O
active: [1] 82.4% | [2] 84.8% | [3] 74.2% | [4] 84.8% | [5] 76.4% | [6] 97.4% | [7] 90.8% | [8] 89.3% | [10] 48.9%
inactive: [9] 18.5%

CC(C)c1ccc(/C=C(\c2nc3ccccc3[nH]2)S(=O)(=O)c2ccccc2)cc1
inactive: [3] -0.35% | [4] 24.9%
active: [1] 54.2% | [2] 39.6% | [5] 33.9% | [6] 54.6% | [7] 54.7% | [8] 46.6% | [9] 36.6% | [10] 49.3%

Clc1ccc(-n2ncc3c(NCCN4CCOCC4)ncnc32)cc1
active: [5] 28.4% | [9] 36.7% | [10] 58.9%
inactive: [1] 37.8% | [2] -3.35% | [3] 3.19% | [4] -21.6% | [6] -30.3% | [7] 33.4% | [8] -23.4%

O=C(Nc1nc2ccccc2[nH]1)c1ccccc1F
inactive: [1] 27.6% | [2] 19.6% | [3] -26.7% | [4] 11.2% | [5] -0.87% | [6] -32.3% | [7] 13.5% | [8] -10.4%
active: [9] 43.9% | [10] 67.2%

CCCS(=O)(=O)c1cnc(C2COc3ccccc3O2)nc1N (stereo not given)
active: [1] 61.5% | [2] 44.9% | [4] 33.6% | [5] 43.2% | [9] 37.2% | [10] 75%
inactive: [3] 18.9% | [6] 2.93% | [7] 36.5% | [8] 23.1%

O=C(COc1ccc(Cl)cc1Cl)Nc1ccccn1
inactive: [3] 32.1% | [6] 27.2%
active: [1] 56.2% | [2] 53.6% | [4] 48.2% | [5] 46.9% | [7] 60.6% | [8] 32.3% | [9] 67.4% | [10] 85.2%
